GSTO1 inh: blocks human GSTO1 in RBBP9 counter-screen; recombinant GSTO1, activity-based probe fluorescence polarization; P78417; actives 1.1% (n = 300,000); inhibition, % at 5.96 µM;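 active = inhibition above the campaign mean inhibition plus 3 SD, cut at about 35% in these data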;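 note: 0% = GSTO1-1 with DMSO and 100% = wells lacking GSTO1-1 enzyme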
PME-1 inh: PME-1 (human) inhibition | Q9Y570 | recombinant PME-1, FP-Rh probe fluorescence polarization | inhibition, % at 5.9 µM | actives 0.53% (n = 320,000);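 active = inhibition above the campaign mean of all compounds plus 3 SD, cut at about 26% in these data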;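 note: competitive labeling of PME-1 active site by serine hydrolase directed probe; 0% = PME-1 with DMSO and 100% = wells lacking PME-1 enzyme; inhibitors block probe labeling so polarization falls and inhibition rises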
LYPLA1 inh: counter-screen for PME1 inhibitors: inhibitors of human LYPLA1. recombinant LYPLA1, FP-Rh probe fluorescence polarization. actives 0.16% (n = 320,000). O75608. inhibition, % at 5.9 µM;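 active = inhibition above the mean of all tested compounds plus 3 SD, set per campaign, cut at about 14% in these data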;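 note: inhibitors block serine hydrolase probe labeling of LYPLA1 so polarization falls; 0% = enzyme with DMSO and 100% = wells lacking LYPLA1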
PAD4 FP inh: inhibitors of human PAD4 | actives 0.41% (n = 330,000) | recombinant PAD4, RCA probe fluorescence polarization | inhibition, % at 6.36 µM | AID 485272;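 active = percent inhibition above a cutoff equal to the mean of all tested compounds plus 3 SD, cut at about 15% in these data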;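 note: 0% = PAD4 with RCA probe and DMSO and 100% = probe without PAD4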
Target sequence (Q9UM07 whole entry, looked up): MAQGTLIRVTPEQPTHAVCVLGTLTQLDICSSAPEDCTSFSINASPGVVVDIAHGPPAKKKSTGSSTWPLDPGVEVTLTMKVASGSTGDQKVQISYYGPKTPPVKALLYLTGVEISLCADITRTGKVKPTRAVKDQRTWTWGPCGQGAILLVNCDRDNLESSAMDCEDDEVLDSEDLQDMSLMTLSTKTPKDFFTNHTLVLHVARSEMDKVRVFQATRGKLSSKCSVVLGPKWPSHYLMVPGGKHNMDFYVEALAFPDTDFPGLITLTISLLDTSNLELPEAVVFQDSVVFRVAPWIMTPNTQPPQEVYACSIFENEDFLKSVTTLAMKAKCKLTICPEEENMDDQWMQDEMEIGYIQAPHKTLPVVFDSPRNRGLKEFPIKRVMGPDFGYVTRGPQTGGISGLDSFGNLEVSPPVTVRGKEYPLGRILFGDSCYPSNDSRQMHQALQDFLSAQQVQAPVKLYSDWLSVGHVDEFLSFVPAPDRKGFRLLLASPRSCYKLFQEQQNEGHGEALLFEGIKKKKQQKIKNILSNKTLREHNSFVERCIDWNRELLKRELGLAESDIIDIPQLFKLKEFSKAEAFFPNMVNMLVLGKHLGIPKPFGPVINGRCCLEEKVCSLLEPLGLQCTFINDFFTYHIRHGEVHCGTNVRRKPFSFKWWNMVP
LYPLA2 counter: blocks human lysophospholipase 2, a PME1 counter-screen; inhibition, % at 5.9 µM; recombinant LYPLA2, FP-Rh probe fluorescence polarization; AID 2177; actives 0.38% (n = 320,000);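 active = inhibition above the screen-wide mean plus 3 SD, limit set per campaign, cut at about 26% in these data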;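 note: 0% = LYPLA2 with DMSO and 100% = wells lacking LYPLA2 enzyme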
Fam108B counter: counter-screen for RBBP9 inhibitors: inhibitors of mouse Fam108B; recombinant Fam108B, FP-Rh probe fluorescence polarization; inhibition, % at 9.51 µM; actives 0.33% (n = 300,000); AID 1947;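 active = inhibition above the screen mean inhibition plus 3 SD, computed separately per campaign, cut at about 18% in these data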;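 note: inhibitors lower polarization as less probe binds the enzyme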
Fam108b confirm: Fam108b (mouse) hydrolase inhibition, confirmation assay | shares compounds with Fam108B counter | recombinant Fam108b, FP-Rh probe fluorescence polarization | inhibition, % at 9.51 µM | actives 44% (n = 930);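 active = inhibition above a limit from the primary screen, the mean over all compounds plus 3 SD, cut at about 19% in these data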;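 note: 0% = median of active Fam108b wells and 100% = catalytically dead S170A mutant; inhibitors free the probe so polarization falls as inhibition rises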
The depositor's hits bear a star; . = no result shown. A selection: hits, their analogues and other compounds. The true share with any hit is near 1.7%.

SMILES	GSTO1 inh	PME-1 inh	LYPLA1 inh	PAD4 FP inh	LYPLA2 counter	Fam108B counter	Fam108b confirm
CCC(C)Sc1nnc(CSc2nc3nc(C)cc(C)n3n2)o1 (centres undefined)	-3	-2	0	1	0	4	.
O=C(CCCN1C(=O)/C(=C/c2ccccc2Cl)SC1=S)Nc1cccnc1	16	10	-5	-6	4	-7	.
CCOC(=O)c1c(NC(=S)NC(C)=O)sc(C)c1C	5	7	-3	1	5	10	.
O=[N+]([O-])c1cccc(-c2csc(Nc3ccccc3)n2)c1	-1	23	-2	-1	2	7	.
O=C(O)C1=CC(=C(c2ccc(O)c(C(=O)O)c2)c2ccc(O)c(C(=O)O)c2)C=CC1=O	-82	-55	-12	-47	-8	53*	32*
COc1ccccc1N1C(=O)c2ccc(C(=O)Nc3ccc(F)cc3)cc2C1=O	-5	-6	1	-2	8	2	.
COc1ccc(NC(=O)CSc2nncc3ccccc23)cc1	5	6	-2	10	1	2	.
O=[N+]([O-])c1ccc(/C=N/Nc2ccnc3cc(Cl)ccc23)o1	-6	18	-6	-11	-4	19*	10
CCN(CC)c1ccc(/C=C(/C#N)c2nc3ccccc3[nH]2)c(OC(C)C)c1	11	9	-10	-10	-3	20*	0
N#C/C(=N\Nc1cccc([N+](=O)[O-])c1)C(=O)c1ccc(Br)cc1	24	29*	13	-4	7	27*	26*
CS(=O)(=O)N(CC(=O)NCc1ccccn1)c1ccc2c(c1)OCCO2	-4	-4	0	4	6	-4	.
O=C1N/C(=N/O)S/C1=C/c1cccc([N+](=O)[O-])c1	2	1	-3	-2	-9	2	.
CC1=C(C(=O)OCC2CCCO2)C(c2coc3ccccc3c2=O)C2=C(CCCC2=O)N1 (centres undefined)	10	-6	0	0	-2	-4	.
CCOC(=O)/C(=N\Nc1ccc(OC)cc1)c1csc(Nc2ccccc2)n1	6	11	-10	4	3	23*	10
CCOCC(=O)Nc1nnc(Cc2ccc(OC)c(OC)c2)s1	24	-9	-2	1	7	-1	.
CCCCN(C)CCCNC(=O)c1ccc(N2CCCC2=O)cc1	6	-1	-2	-6	2	5	.
O=C1c2ccccc2C(=O)N1OS(=O)(=O)c1ccccc1	4	-2	-2	-5	-3	29*	-18
Cc1ccc(S(=O)(=O)/N=C2/NC(=O)/C(=C/c3cc([N+](=O)[O-])ccc3O)S2)cc1	-111	-18	0	1	1	18*	21*
N[C@H](CSCc1ccccc1)C(=O)Nc1ccc([N+](=O)[O-])cc1	8	26*	-11	-2	0	29*	-5
COc1ccccc1Nc1ccc(NC(=O)c2cccc([N+](=O)[O-])c2C)cc1	-4	15	-7	-3	5	20*	-6
COc1ccccc1NC(=O)c1cc2cc(Br)ccc2cc1O	-9	7	-17	-5	-6	38*	18
C/C=C(\C)C(=O)NCCN1C2=NC[C@H](C(C)C)N2C[C@@H]1Cc1ccc(OC)cc1	-11	4	3	-4	-1	21*	-7
CCCCn1c(SCC2CCCCO2)nc2cc(S(N)(=O)=O)ccc21 (centres undefined)	-10	3	2	-2	-2	1	.
COc1ccc(NC(=O)c2cc3c(-c4ccc(OC)c(OC)c4)nn(C)c3s2)cc1OC	3	17	9	-3	2	46*	-1
COc1ccc(OC)c(NC(=O)C2CCC(CNc3c(N4CCOCC4)c(=O)c3=O)CC2)c1 (centres undefined)	9	-6	1	4	-2	1	.
CC(C)CNC(=O)COC(=O)c1cc(S(=O)(=O)N2CCCCC2)ccc1N1CCOCC1	7	3	2	-1	-6	8	.
N=C1/C(=C/c2ccc(-c3cccc(C(=O)O)c3)o2)C(=O)N=C2SC=C(c3ccccc3)N12	-24	-12	-18	-12	-21	37*	18*

Bioassay records as filed in PubChem.
